Test results from PubChem BioAssay (NCATS).
Results filed as inconclusive are left out. Where a call stands in place of a potency, no number is given. The source made the active and inactive calls. Calls come from the whole dose curve; as a rule, active = well fitted activation curve with a large enough effect in the repeat runs; inconclusive = weak or mixed curves; inactive = flat fitted curve, though single readings scatter.

Test: qHTS assay for small molecule agonists of the antioxidant response element (ARE) signaling pathway measured by Nrf2-dependant transcriptional activity (AID 720636)
Conditions: ARE-luc HepG2, Nrf2 luciferase reporter, 16 h; series mostly up to 92.4 µM
Text: National Center for Advancing Translational Sciences [NCATS] NIH Chemical Genomics Center [NCGC] U.S. Environmental Protection Agency [EPA] National Institutes of Environmental Health Sciences [NIEHS] National Toxicology Program [NTP] Assay Overview: The antioxidant response element (ARE) signaling pathway plays an important role in the cellular anti-oxidant defense. Exposure to stressors which are exogenous like ionizing radiations, chemicals, U-V light, and endogenous like cell signaling, metabolic processes or inflammation, reactive oxygen species (ROS), can induce oxidative stress in the cells. Oxidative stress has been implicated in the pathogenesis of a variety of diseases ranging from cancer to neurodegeneration. ARE-luc HepG2 cell line (Simmons et al., Current Chemical Genomics, 5:1-12, 2011) has been used for identifying the chemicals that induce oxidative stress. The cell line has an Nrf2-responsive luciferase reporter gene that has been engineered to measure Nrf2-dependant transcriptional activity.
Assay Protocol Summary: For measuring ARE induction; 2,000 ARE-luc HepG2 cells in 5 uL of assay medium containing 1% dialyzed FBS per well were dispensed into white wall/solid bottom 1536-well plates using a Flying Reagent Dispenser (FRD) (Aurora Discovery). The assay plates were incubated for 6 hr at 37 C to allow cell attachment to the well bottom, followed by the transfer of 23 nL compound or DMSO vehicle by a pin tool (Kalypsys). The plates were incubated for 16 hr at 37 C and 5% CO2, followed by the addition of 5 uL of ONE-GloTM luciferase reagent (Promega) into each well using FRD. After 30 min room temperature incubation, plates were read on a ViewLux plate reader (PerkinElmer).
Potency is the fitted concentration of half-maximal effect.

Compound | Potency
CCOc1ccc(C(C)(C)COCc2cccc(Oc3ccccc3)c2)cc1 | inactive
CS(=O)(=O)NC(=O)c1cc(Oc2ccc(C(F)(F)F)cc2Cl)ccc1[N+](=O)[O-] | inactive
CCOC(=O)COc1cc(-c2nn(C)c(OC(F)F)c2Cl)c(F)cc1Cl | inactive
CCCCC(O)(Cn1cncn1)c1ccc(Cl)cc1Cl (stereo not given) | inactive
CCCOCC(=Nc1ccc(Cl)cc1C(F)(F)F)n1ccnc1 | 61.1 µM (active)
Oc1ccc(C(c2ccc(O)cc2)(C(F)(F)F)C(F)(F)F)cc1 | inactive
O=C(O)c1c(Cl)ccc2cc(Cl)cnc12 | inactive
CC[C@H](C)[C@H]1O[C@]2(C=C[C@@H]1C)C[C@@H]1C[C@@H](C/C=C(\C)[C@@H](O[C@H]3C[C@H](OC)[C@@H](O[C@H]4C[C@H](OC)[C@@H](NC)[C@H](C)O4)[C@H](C)O3)[C@@H](C)/C=C/C=C3\CO[C@@H]4[C@H](O)C(C)=C[C@@H](C(=O)O1)[C@]34O)O2 | inactive
c1cc(OCC2CO2)cc(OCC2CO2)c1 (stereo not given) | inactive
COC(=O)c1c(C(F)F)nc(C(F)(F)F)c(C2=NCCS2)c1CC(C)C | inactive
C/C(=N\NC(=O)Nc1cc(F)cc(F)c1)c1ncccc1C(=O)O | inactive
c1ccc2c(c1)c1cccc3ccc4cccc2c4c31 | inactive
O=C1c2ccccc2C(=O)C1C(=O)C(c1ccccc1)c1ccc(Cl)cc1 (stereo not given) | inactive
N#CC(Br)(Br)C(N)=O | inactive
CC(C)N(C(=O)SCC(Cl)=C(Cl)Cl)C(C)C | inactive
CN/C(=N/[N+](=O)[O-])NCC1CCOC1 (stereo not given) | inactive
CCOP(=S)(NC(C)C)Oc1ccccc1C(=O)OC(C)C (stereo not given) | inactive
CC(C)C1(C)N=C(c2ncccc2C(=O)O)NC1=O (stereo not given) | inactive
OC(Cn1cncn1)(c1ccc(F)cc1)c1ccccc1F (stereo not given) | inactive
CCCOc1nn(C(=O)NS(=O)(=O)c2ccccc2C(=O)OC)c(=O)n1C | inactive

Compound | Potency
CC(C)[C@H](C(=O)O[C@H](C#N)c1cccc(Oc2ccccc2)c1)c1ccc(Cl)cc1 | inactive
COC(=O)N(OC)c1ccccc1COc1ccn(-c2ccc(Cl)cc2)n1 | inactive
O=CNC(N1CCN(C(NC=O)C(Cl)(Cl)Cl)CC1)C(Cl)(Cl)Cl (stereo not given) | inactive
C=CC(=O)NCO | inactive
O=c1[nH]c2ccccc2c(=O)o1 | inactive
COP(=O)(OC)SCn1c(=O)oc2cc(Cl)cnc21 | inactive
COc1cnc(OC)n2nc(NS(=O)(=O)c3c(OCC(F)F)cccc3C(F)(F)F)nc12 | inactive
Cc1ccccc1CO[C@@H]1C[C@@]2(C(C)C)CC[C@]1(C)O2 | inactive
C1=Cc2cccc3cccc1c23 | inactive
Nc1cccc(Cl)c1Cl | inactive
O=P(OCC(Br)CBr)(OCC(Br)CBr)OCC(Br)CBr (stereo not given) | inactive
CNC(=O)Oc1cc(C)c(SC)c(C)c1 | inactive
COC(=O)/C=C(\C)OP(=O)(OC)OC | inactive
COP(=O)(OC)OC(Br)C(Cl)(Cl)Br (stereo not given) | 68.6 µM (active)
C#CCO | inactive
CC1(C)CN=C(NN=C(/C=C/c2ccc(C(F)(F)F)cc2)/C=C/c2ccc(C(F)(F)F)cc2)NC1 | inactive
CN(C)P(=O)(N(C)C)N(C)C | inactive
CC(C)(C)OOC(C)(C)CCC(C)(C)OOC(C)(C)C | inactive
CCc1cnc(C2=NC(C)(C(C)C)C(=O)N2)c(C(=O)O)c1 (stereo not given) | inactive
CCOP(=O)(NC(C)C)Oc1ccc(S(C)=O)c(C)c1 (stereo not given) | inactive
